According to PubChem BioAssay (NCI):
The panel holds about 83,000 compounds, 20% with a hit somewhere; the sample as a whole holds those more often.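 Single-dose data. Exposure time 48 hours. Values below 10 considered active.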 A number with no mark means an inactive call. Activity calls are given as the source filed them.

test system: M14 melanoma; experiment: NCI-60 one-dose screen, 48 h (100 = growth as untreated, 0 = no growth, -100 = all killed); conditions: 10 µM unless noted
Procedure: Growth inhibition of the M14 human tumor cell line is measured as a screen for anti-cancer activity. Cells are grown in 96 well plates and exposed to the test compound for 48 hours. Compounds are tested at a single concentration, which is 10^-5 M for most compounds. The reported endpoint is percent growth (GI% or GIPRCNT), where numbers from 0 - 100% represent growth inhibition, and numbers from -100% - 0 represent cell death. For example, a value of 40 represents 60% growth inhibition. A value of 0 means no net growth occurred over the course of the experiment. A value of -40 indicates 40% of cells at the beginning of the experiment died by the end of the experiment. A value of -100 means all cells are dead at the end of the experiment.
NCI-60 Human Tumor Cell Lines Screen was performed using the standard one-dose NCI protocol, which is described in more detail at https://dtp.cancer.gov/discovery_development/nci-60/default.htm.
Compounds with GIPRCNT values below 10 were considered active. Activity score was based on GIPRCNT using the following formula: […]
Score is 0 for GIPRCNT values of 100 or above, 50 for GIPRCNT values of 0, and 100 for GIPRCNT values of -100.

Structure (SMILES) | growth
N#C/C(C(=O)c1ccccc1)=C1/C(=O)Nc2ccccc21 | 35.6%
O=C1NC(=O)c2cc([N+](=O)[O-])cc3cccc1c23 | 93.3%
CCN1CCN(CC(=O)Nc2nc3ccc(NCc4ccc(Cl)cc4)cc3s2)CC1 | -76.6% (active)
CCOC(=O)c1c[nH]n2c(=S)ncnc12 | 103%
Nn1c(Nc2ccc(S(=O)(=O)Nc3ncccn3)cc2)nnc(/C=C/c2c(O)ccc3ccccc23)c1=O | 97.5%
C[C@H]1[C@H](C)CC[C@]2(C(=O)N3CCN(C)CC3)CC[C@]3(C)C(=CC[C@@H]4[C@@]5(C)C/C(=C/c6ccco6)C(=O)C(C)(C)[C@@H]5CC[C@]43C)[C@H]12 | 48.8% [100 µM]
CC(=O)n1cc(C=O)c2ccccc21 | 102%
Brc1ccc2c(c1)CN(C1CCCCC1)CO2 | 105%
NC(=O)c1cccc(-c2ccc(S(=O)(=O)Nc3ccc4c(c3)N(C(=O)C3CC3)CCC4)cc2)c1 | 95.5%
Nc1nc(SCc2cccc([N+](=O)[O-])c2)c2[nH]cnc2n1 | 100%
NNC(=O)c1ccc(C(=O)NN)cc1 | 114%
O=C(O)c1cccc(CN2CCN(c3cc4c(cc3F)c(=O)c(C(=O)O)cn4C3CC3)CC2)c1O | 101%
Nc1ccc(NC(=O)c2ccccc2)c2c1C(=O)c1ccccc1C2=O | 100%
Cc1ccc2c(n1)C(=O)C(Cl)=C(Nc1ccc(N3CCN(C)CC3)cc1)C2=O | 73.8%
COc1ccc(C(=O)/C=C/c2ccccn2)c(O)c1 | 86.6%
C#CCC(C(=O)OCC)C(=O)OCC | 105%
C1=C[C@H]2O[C@@H]1c1ccc3[nH]ccc3c12 | 86.3%
C=C(C)[C@@H]1CC[C@]2(C(=O)NCCNCCNC(=O)OC(C)(C)C)CC[C@]3(C)[C@H](CC[C@@H]4[C@@]5(C)CCC(=O)C(C)(C)[C@@H]5CC[C@]43C)[C@@H]12 | 54.1% [100 µM]
CC(=O)Nc1ccc(C=Nc2ccc3ccccc3c2)cc1 | 97%
CC1(C)CC[C@]2(C(N)=O)CC[C@]3(C)C(=CC[C@@H]4[C@@]5(C)C/C(=C/c6ccncc6)C(=O)C(C)(C)[C@@H]5CC[C@]43C)[C@@H]2C1 | -24.4% [100 µM] (active)

Structure (SMILES) | growth
C=CCCCCCCCCC(=O)OC(C)C | 96.4%
CCOC(=O)C1=C(C(=O)c2ccc(Br)cc2)C(c2ccc(Br)cc2)NC(=S)N1 (stereo not given) | 97.2%
CC[C@@](C)(NC(=O)[C@H](C)NC(=O)CCNC(=O)C(C)(C)NC(=O)[C@H](C)NC(=O)[C@@H]1CCCN1C(=O)[C@@](C)(CC)NC(=O)[C@H](Cc1ccccc1)NC(=O)C1CCCN1C(=O)C(C)(C)NC(=O)C1CCCN1C(=O)C(C)(C)NC(C)=O)C(=O)NCCC(=O)N[C@@H](CC(C)C)C(=O)NC(C)(C)C(=O)NCCC(=O)N[C@@H](CC(C)C)C(=O)NC(C)(C)C(=O)NC(C)(C)C(=O)N[C@@H](CC(C)C)C(=O)NCCC(=O)NCO (stereo not given in full) | -88.6% (active)
COc1cc2c(cc1OCCCCCOc1ccc(-n3c(C)nc4ccccc4c3=O)cc1)N=C[C@@H]1CCCN1C2=O | -64.3% (active)
COc1cc(NCc2ccccc2O)c2ncccc2c1 | 94.4%
O=C(CCCSc1nc(-c2ccccc2)cc(-c2ccccc2)n1)NO | 5.46% (active)
C=C(C)[C@@H]1CC[C@]2(C(=O)NCCCN)CC[C@]3(C)[C@H](CC[C@@H]4[C@@]5(C)CC[C@H](O)C(C)(C)[C@@H]5CC[C@]43C)[C@@H]12 | 5.07% [100 µM] (active)
CC1(C)C(=O)/C(=C\c2ccco2)C[C@]2(C)[C@H]3CC=C4[C@@H]5C[C@](C)(C(=O)O)CC[C@]5(C)CC[C@@]4(C)[C@]3(C)CC[C@@H]12 | -43.4% [100 µM] (active)
CCCC[C@@H](C=O)NC(=O)[C@H](CC(C)C)NC(=O)[C@H](CC(C)C)NC(=O)OCc1ccccc1 | -35.3% (active)
CCN(CC)c1ccc2cc(C(Nc3ccc(C)cc3)c3nnnn3C(C)(C)C)c(=O)oc2c1 (stereo not given) | 103%
N#CC1C(=O)NC(c2ccccc2[N+](=O)[O-])c2sc3c(F)cccc3c21 (stereo not given) | 92.7%
Clc1ccc(/C=N/Nc2nc3ccccc3s2)c(Cl)c1 | 121%
C=C(C)[C@@H]1CC[C@]2(c3ncc(C)o3)CC[C@]3(C)[C@H](CC[C@@H]4[C@@](C)(CCC#N)[C@H](C(=C)C)CC[C@]43C)[C@@H]12 | -68.4% [100 µM] (active)
O=S(=O)(NCCCNc1nccc(-c2c(-c3cccc(F)c3)nc3occn23)n1)c1cccc2ccccc12 | 31.8%
CC1Cc2c(Cl)ncnc2N(C)c2ccc(O)cc21 (stereo not given) | 21.9%
Cc1ncc(C(=O)Nc2ccc(CN3CCN(C)CC3)c(C(F)(F)F)c2)cc1C#Cc1c(N)ncc2ccc(C#N)cc12 | -12% (active)
O=C(Nc1ccc(Nc2ccncc2)cc1)c1ccc([N+](=O)[O-])cc1 | 65.1%
COc1cc(Cl)cc(-c2nn(C(=O)NS(=O)(=O)c3ccccc3)cc2-c2ccncc2)c1 | 86.4%
O=C(CCNCc1ccccc1)c1ccccc1 | 105%
CCc1ccc(NC(=O)N[C@@H](Cc2cc(F)cc(F)c2)C(=O)N[C@@H]2C(=O)N3C[C@H](O)C[C@H]3C(=O)N3CCOC[C@H]3C(=O)N[C@@H](C)C(=O)N3C[C@H](C)C[C@H]3C(=O)O[C@H]2C)cc1 | 84.8%
